# Her2 expr inh: Her2 kinase expression inhibition | 65,000 compounds, 0.69% hits | AID 645 | HER2 level % of control, % at 10 µM | P04626 | SKBR-3 HER2 protein level, AlphaScreen, 18-24 h; hits give low values;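 active means HER2 level under 5% of the carrier-only control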;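 further: 100% = DMSO carrier and 0% = 500 nM PU-H71 HSP90 inhibitor; lower value means stronger loss of Her2 protein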
# Cav32 inh: human Cav3.2 channel inhibition, primary screen; O95180; Cav3.2-expressing cells, Fluo-4 calcium fluorescence FDSS; hits give low values; B-score at 10 µM; 100,000 compounds, 4% hits; AID 449739;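 active means single-dose well whose peak fluorescence ratio is a statistical outlier from its plate by either plate-standardised score or position-corrected B-score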
# PLAP activator: activates human placental alkaline phosphatase | activation fold at 20 µM | P05187 | purified PLAP enzyme, luminescent substrate read-out; hits give high values | 96,000 compounds, 1.2% hits; in the data active means activation fold above about 2
# M1 antag: antagonists of rat M1 muscarinic receptor | 64,000 compounds, 3.4% hits | CHO-M1 cells, Fluo-4 calcium, ACh EC80 antagonist mode; hits give low values | P08482 | B-score at 10 µM;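 active means calcium fluorescence response, raw or row-and-column corrected B-score, differing from the plate sample mean either way at a set confidence level, mostly lower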
# M1 ag: agonists of M1 muscarinic receptor | CHO-M1 cells, Fluo-4 calcium fluorescence, agonist mode; hits give high values | B-score at 10 µM | 64,000 compounds, 3% hits | AID 626;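 active means fluorescence rise, raw or as B-score row- and column-corrected plate score, outside the 99.7% band of its plate's samples, either direction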
# * marks the source's active call; other numbers are inactive results; x = not tested or not shown. Rows were chosen to be rich in hits. Some 7.9% of all compounds tested hit in one or more screens of this group.
SMILES,Her2 expr inh,Cav32 inh,PLAP activator,M1 antag,M1 ag
COc1ccccc1CNCC(O)(c1ccc(Cl)cc1)c1ccc(Cl)cc1,x,-4.5*,0.8,x,x
Cc1ccc(-c2noc(CCCC(=O)N3CCOCC3)n2)cc1,114,-0.091,0.9,-0.46,-0.55
S=C(NCc1ccco1)N1CCN(C(c2ccccc2)c2ccccc2)CC1,x,-1.1,1.1,x,x
Cn1ncc(Cl)c1C(=O)NC(=S)Nc1sc2c(c1C#N)CCCCC2,x,-0.21,1,x,x
O=C(c1cccc2c1C(=O)N(Cc1cccnc1)C2)N1CCN(c2ccccc2)CC1,122,0.85,1.2,0.11,-0.044
CCn1c2ccccc2c2nnc(SCC(=O)NC(CC(C)C)C(=O)OC)nc21 (centres undefined),115,1.1,1.2,-0.073,-0.37
CC1=C(C(=O)Nc2ccccc2)C(c2ccc(C)o2)N2C(=O)CSC2=N1 (centres undefined),93,-7.9*,1.5,0.046,-0.025
CCOC(=O)COc1ccc(S(=O)(=O)NCCC2=CCCCC2)cc1,80,-0.98,1.2,1.1,0.97
Cc1c(C(=O)NC2CCCc3ccccc32)oc2ccccc12 (centres undefined),x,-4.6*,0.9,x,x
COc1ccc2c(c1OC)C(=O)N1c3cccc(Cl)c3C(=O)OC21 (centres undefined),102,-4.3*,0.9,-0.49,0.017
COCc1[nH]nc2c1C(c1c(F)cccc1Cl)C(C#N)=C(N)O2 (centres undefined),85,2.8,1.9,0.7,2.2
OC(Cn1cncn1)(c1ccccc1)c1ccccc1,x,1,1,x,x
O=C(NC1CCCCC1)Nn1c(-c2ccccc2)nc2ccccc2c1=O,189,x,x,-0.0038,0.29
O=C(Nc1ccccc1)c1ccc(Br)o1,x,0.17,x,x,x
CC(C)c1ccc(NC(=O)N(CCc2nc3ccccc3[nH]2)C2CCCC2)cc1,x,-6.6*,0.8,x,x
Cc1ccc(NC(=O)CC2SC3=NCCCN3C2=O)c(C)c1 (centres undefined),79,x,0.8,-0.021,1.6
CCc1nnc(NC(=O)C2CC(=O)N(c3ccc(C)cc3)C2)s1 (centres undefined),81,0.032,1.1,0.44,-0.062
Cc1ccc(C)c(N2CCN(c3cc(C)nc4nnnn34)CC2)c1,84,x,x,-0.32,-0.074
Cc1onc(-c2c(F)cccc2Cl)c1C(=O)Nc1nc2ccccc2[nH]1,x,-0.35,2*,x,x
COc1ccc(-c2nc3ccccc3n2Cc2ccccc2)cc1,x,-9.9*,1.7,x,x
CS(=O)(=O)N(CC(=O)N1CCCC1)c1cccc(Cl)c1,113,x,0.9,x,x
O=C(CSc1nc(-c2ccccc2)c(-c2ccccc2)[nH]1)N1CCN(S(=O)(=O)c2ccccc2)CC1,x,-6*,1.9,x,x
Cc1cccc(Cn2cc(SCC(=O)Nc3nccs3)c3ccccc32)c1,x,-4.6*,1,x,x
Cc1ccc(OCCn2c(CCCO)nc3ccccc32)cc1,113,-3.4,1.3,-0.64,0.61
Cc1c(CNC(=O)c2nn3c(c2Cl)NC(c2ccccc2)CC3C(F)(F)F)cnn1C (centres undefined),107,-0.022,1.7,-0.027,-0.075
SMILES,Her2 expr inh,Cav32 inh,PLAP activator,M1 antag,M1 ag
C=CCn1c(SCc2c(C)noc2C)nc2sc3c(c2c1=O)CCCCC3,67,-4.3*,1,0.58,-0.86
Cc1nnc(SCc2ccc(F)cc2)s1,109,0.64,1,0.33,-0.83
Cc1ccc(-c2csc3nnc(SCC(=O)NCc4ccc5c(c4)OCO5)n23)cc1,127,-2.3,0.8,-0.25,8.7*
C=CCN(C(=O)CCC(=O)O)C1CC(=O)N(c2ccc(OCCC)cc2)C1=O (centres undefined),91,-0.72,1.4,0.78,-1.1
COC(=O)C1=C(C(=O)OC)[C@@H]2Nc3ccccc3[C@@]23C[C@@H](C(=O)OC)N(C(=O)c2cccs2)C3=N1,x,-0.16,x,x,x
CCN(CC)S(=O)(=O)c1ccc(C(=O)NCCSc2c[nH]c3ccccc23)cc1,x,-4.6*,x,x,x
O=C(CCNS(=O)(=O)c1cccs1)NCc1ccccc1,x,0.22,1.1,x,x
COc1ccc(Cl)cc1C(=O)NC(=S)Nc1cc(-c2nc3ccccc3[nH]2)ccc1C,x,-4.8*,x,x,x
C/C(N)=C(/C#N)C(=O)COC(=O)c1ccncc1,87,1.2,2.3*,0.58,-0.84
NS(=O)(=O)c1ccc(CCNC(=O)c2ccc(S(=O)(=O)N3CCCCC3)cc2)cc1,x,-0.053,2*,x,x
COCCOC(=O)C(C#N)c1nc2ccccc2nc1N1CCN(Cc2ccccc2)CC1 (centres undefined),101,-3.7,1.6,-2.7,-0.33
COC(=O)C(NC(=O)c1ccccc1C)(Nc1ncc(S(=O)(=O)c2ccc([N+](=O)[O-])cc2)s1)C(F)(F)F (centres undefined),x,-7.8*,1.3,x,x
CCOC(=O)N1CCN(C(=O)c2ccc3c(=O)n(Cc4ccc(OC)cc4)c(=S)[nH]c3c2)CC1,131,-4.1*,x,-1.7,1.8
CCN(CCCNC(=O)CN(C)S(=O)(=O)c1cccc2nsnc12)c1ccccc1,77,x,1.1,-0.12,-0.55
CCC(C)(NC(=O)c1cccc(N2C(=O)CSC2c2ccccc2)c1)C(=O)Nc1ccccc1C (centres undefined),x,-5.1*,1.2,x,x
O=C(NCCc1ccccc1)c1cccs1,x,0.31,0.7,x,x
Cc1ccc(OCC(O)Cn2c(=N)n(Cc3ccccc3)c3ccccc32)cc1 (centres undefined),x,-5.3*,1.5,x,x
COc1ccccc1CNS(=O)(=O)c1c(C)[nH]c(=O)[nH]c1=O,x,0.95,0.9,x,x
COC(C[C@H]1O[C@H]1[C@H](O)[C@H](C)OCc1ccccc1)OC,x,-1.1,x,x,x
O=C(CSCc1cnn(-c2ccccc2)c1-n1cccc1)NCc1cccs1,106,-6.3*,0.9,-0.36,0.88
C[C@@H]1CCC[C@@]2(O[C@@H](CCO)C[C@H](O)[C@H]2O)O1,x,0.074,x,x,x
O=C1Nc2cc(Cl)cnc2N2CCCC12 (centres undefined),92,-0.54,1.2,-0.034,13*
CC1=CCC2C(=O)N(c3ccc(C)c(Br)c3)C(=O)C2C1 (centres undefined),97,0.13,1.1,-0.43,-0.018
c1cnc(-c2nnc3n2CCCCC3)cn1,-16*,-2.5,1.1,0.42,-1.4
COC(=O)c1scc(C)c1N/N=C(\C)c1cc(F)c(Cl)cc1F,x,-0.52,1,x,x
SMILES,Her2 expr inh,Cav32 inh,PLAP activator,M1 antag,M1 ag
Cc1cc2ccccc2c(=O)n1CC(=O)NCC(=O)N1CCN(c2ccccc2F)CC1,109,-3.8*,1,-0.15,0.47
S=c1[nH]nc(-c2cc(-c3ccco3)[nH]n2)n1-c1ccccc1Cl,x,2.2,1.8,x,x
CC(C)Cn1c(SCC(=O)c2ccc(Cl)s2)nnc1-c1ccco1,126,-5.6*,1.4,0.082,-0.53
O=C(CN1CCC(C(O)(c2ccccc2)c2ccccc2)CC1)Nc1ccccc1,x,-2.4*,1.4,x,x
C=CCc1cc(C)ccc1OCC(O)CN1CCN(c2ccccc2)CC1 (centres undefined),79,-4.6*,1.4,-1.6,0.034
CCN(c1ccc(OC)cc1)c1ncnc2nc[nH]c12,x,0.25,1.7,x,x

# Source: PubChem
